This is an account of results in PubChem BioAssay AID434973 (Sanford-Burnham Center for Chemical Genomics, 2010).

In all, about 330,000 compounds went through this assay and about 4,900 (1.5%) were called active.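 The calls were made as follows: active = inhibition above about 50% at the single test dose (limit read from the data); inactive = the rest.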 What follows is part of a selection rich in actives, with near analogues and random picks from the rest.

For the assay, the target named is Sentrin-specific protease 7 (Homo sapiens) (UniProt Q9BQF6). Kind of assay: blockers of human SENP7 peptidase activity – biochemical, luminescence, uHTS, primary screen (AID 434973).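 Also: plate controls were DMSO with enzyme for no effect and no enzyme buffer wells for full effect.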 The following applies: recombinant SENP7, Z-RLRGG-aminoluciferin luminescence, 40 min; at 5 µM; active compounds read high.
For the molecule `Cc1nc2ccc(C(=O)N/N=C/c3ccc(O)cc3)cc2[nH]1`, the inhibition was 0.319% (inactive).

In the case of `COc1ccc(OCC(=O)Nc2ccc(NC(=O)c3ccco3)c(C)c2)cc1`, the inhibition is -4.14% (inactive).

As to `Cc1cnc(NC(=O)C2CCCC2)s1`, the inhibition was 0.0964% (inactive).

As for `Cc1ccc(OCC(=O)N2CCN(S(=O)(=O)c3ccc(Cl)s3)CC2)cc1C`, the inhibition was 8.22% (inactive).

`COc1ccc(Nc2nc(-c3ccccc3)cs2)cc1`: the inhibition is 95.8% (active).

On to `Cc1ccc(CN2CCN(c3ncccn3)CC2)c(C)c1`, for which the inhibition was -3.53% (inactive).

Take `CC(=O)N1CCN(S(=O)(=O)c2ccc(C)c([N+](=O)[O-])c2)C1C(C)C` (configuration not stated): the inhibition is 2.77% (inactive).

On to `CN(Cc1nc2ccccc2s1)C(=O)c1ccc(F)cc1`, for which the inhibition was 0.624% (inactive).

Consider `O=C(CN1C(=O)NC2(CCCC2)C1=O)OCCOc1ccc(F)cc1`, for which the inhibition was 2.48% (inactive).

In the case of `Cc1ccc(-c2cn(S(=O)(=O)c3cccc([N+](=O)[O-])c3)nc2N)cc1`, the inhibition is 1.39% (inactive).

Turning to `CN(C)c1ccc(-c2nnc(-c3cccnc3)o2)cc1`, the inhibition is 8.14% (inactive).

In the case of `CC(C)(C)NC(=O)c1ccc(Cn2cc(C(F)(F)F)ccc2=O)cc1`, the inhibition was -6.25% (inactive).

Turning to `Cc1ccc(/C(N)=N/OC(=O)COc2ccc(Cl)c(C)c2)cc1`, the inhibition was -1.43% (inactive).

Take `CNC(=O)c1sc(NCc2ccccc2OC)nc1C`: the inhibition was 6.9% (inactive).

Consider `Cc1cccc(C(=O)N[C@H](C(=O)NCc2cccs2)C(C)C)c1`, for which the inhibition was 2.96% (inactive).

For the molecule `CC1(C)CC(=O)C(C=NCCN2CCN(C(=S)Nc3cccc(Cl)c3)CC2)=C(O)C1`, the inhibition was -11.9% (inactive).

As for `O=C(O)c1ccc(/C=N/Nc2nc(N3CCCCC3)nc(N3CCCCC3)n2)cc1`, the inhibition is -3.32% (inactive).

`O=C(Nc1cccnc1Cl)c1cc(-c2cccc(Cl)c2)on1`: the inhibition is -0.404% (inactive).

Regarding `O=C1CN(C(=O)COC(=O)/C=C/c2ccc(F)cc2)c2ccccc2N1`, the inhibition is -6.02% (inactive).

Take `Cn1c(-c2ccco2)nc2cc3ccccc3cc21`: the inhibition is 98.5% (active).

As to `O=C(Nc1ccc(N2CCOCC2)cc1)c1ccc2c(c1)OCO2`, the inhibition is 16.9% (inactive).

With `COc1ccc(/C=N/Nc2ccccc2C(=O)O)cc1`, the inhibition is 94.3% (active).

In the case of `Cn1c(N)c(C(=O)COC(=O)C23CC4CC(CC(C4)C2)C3)c(=O)n(C)c1=O`, the inhibition is -1.02% (inactive).

For `COc1cc(C2/C(=C(\O)c3ccc4c(c3)CC(C)O4)C(=O)C(=O)N2Cc2ccco2)ccc1O` (configuration not stated), the inhibition was 2.43% (inactive).

On to `CNc1nc(Nc2ccc(C)c(Cl)c2)nc(N)c1[N+](=O)[O-]`, for which the inhibition is 99.9% (active).

As for `CCOc1ccc(NC(=S)N2CCC(NC(=O)c3ccccc3)CC2)cc1`, the inhibition is -5.22% (inactive).

`O=C(Nc1ccccc1)c1ccc(NC(=O)c2cccs2)cc1`: the inhibition is 67.8% (active).

Turning to `O=C(Nc1cccc(NC(=O)c2ccccc2[N+](=O)[O-])c1)c1ccccc1Cl`, the inhibition is 6.18% (inactive).

As to `O=C(Nc1ccccc1)Nc1nc2ccccc2s1`, the inhibition was 66% (active).

With `O=S(=O)(NCC1CC1)c1ccc(F)c(Cl)c1`, the inhibition was 2.72% (inactive).

Turning to `Nc1ccc2nn(-c3ccc(Cl)cc3)nc2c1`, the inhibition was 57.3% (active).

For `COc1ccc(OC)c2[nH]c(=O)c(CCNC(=O)C(=O)c3c[nH]c4ccccc34)cc12`, the inhibition is 4.26% (inactive).

For the molecule `CCOC(=O)c1ccc(NC(=O)c2cc(=O)[nH]c3ccccc23)cc1`, the inhibition is 4.62% (inactive).

With `CCCCC/C=C/C1=CC(=O)C[C@H](c2ccc(Cl)cc2)C1`, the inhibition is 2.82% (inactive).

Turning to `CC(C)C(=O)Nc1cccc(C(=O)Nc2ccc3c(c2)OCO3)c1`, the inhibition is 34.3% (inactive).

Consider `CN(C)c1cc(-c2ccc(F)cc2)oc(=O)c1Cl`, for which the inhibition is 5.73% (inactive).

`CN(C)c1cccc(C(=O)N2CCC(n3nccc3NC(=O)C3CCOC3)CC2)c1` (configuration not stated): the inhibition is 9.95% (inactive).

On to `COc1cccc(/C=C/c2ccc3ccccc3n2)c1OC(C)=O`, for which the inhibition was -1.58% (inactive).

Regarding `O=C(COC(=O)c1ccc2ncsc2c1)Nc1ccc(Cl)cc1`, the inhibition was -7.82% (inactive).

Regarding `O=C(COc1ccc2oc3c(c2c1)CCCC3)Nc1ccccn1`, the inhibition was 89.1% (active).

As for `Cc1csc(NC(=O)c2ccc(C)s2)n1`, the inhibition is 0.528% (inactive).

For the molecule `COc1ccc(/C=C2/S/C(=N/N=C3\CC4CCC3(C)C4(C)C)NC2=O)cc1` (configuration not stated), the inhibition is -4.16% (inactive).

`CCOC(=O)c1sc(NC(=O)c2sc(C)nc2C)nc1C`: the inhibition is 31.9% (inactive).

As for `O=C(OCc1ccc(Br)cc1)c1cccc(-c2nnc(-c3ccccc3)o2)c1`, the inhibition was 23.5% (inactive).

Take `Cc1ccccc1CSc1nnc(CCCCCNC(=O)OC(C)(C)C)o1`: the inhibition is 8.18% (inactive).

Regarding `Cc1cc(C(=O)NNC(=O)c2ccccc2O)c(C)o1`, the inhibition is 9.67% (inactive).

In the case of `COc1ccc(N2C(=O)CCC(C(=O)Nc3ccccn3)C2c2ccc(OC)c(OC)c2)cc1` (configuration not stated), the inhibition was 9.84% (inactive).

Take `CC(C)CC(=O)N/C(N)=N/c1nc2ccccc2s1`: the inhibition is 33.4% (inactive).

On to `CCc1ccc(C(=O)COC(=O)c2ccco2)cc1`, for which the inhibition is 68.9% (active).

Consider `COC(=O)c1sccc1NS(=O)(=O)c1ccc(F)cc1F`, for which the inhibition is 6.45% (inactive).

`COc1ccc(OCC(=O)NCCc2ccc(S(N)(=O)=O)cc2)cc1`: the inhibition is 7.31% (inactive).

Consider `COC(=O)c1sc(NC(=O)c2ccc(OC)cc2OC)nc1C`, for which the inhibition is 101% (active).

Turning to `CCNc1nc(N)nc(Oc2ccc(OCC)nn2)n1`, the inhibition is 73.1% (active).

With `O=C(Nc1cccc(C(=O)N2CCCC2)c1)c1ccccc1`, the inhibition is -13% (inactive).

For `COc1cccc(NC(=O)CN(C)CC(=O)Nc2ccc3c(c2)CCC3)c1`, the inhibition was 10.1% (inactive).

Regarding `CCCOc1ccc(C(=O)NCCc2ccccc2)cc1`, the inhibition was 78.1% (active).

On to `CCC(C)(C(=O)NC1CCCC1)N(C(=O)CNC(C)=O)c1ccc(C)cc1` (configuration not stated), for which the inhibition is -2.07% (inactive).

Turning to `Cc1ccccc1Nc1scc(-c2ccc(Br)cc2)[n+]1-c1ccccc1C`, the inhibition was 0.441% (inactive).

For the molecule `Cn1cccc1C(=O)OCC(=O)c1ccc(Br)s1`, the inhibition was 82.4% (active).

In the case of `CN1C(=O)/C(=N/OC(=O)c2ccccc2Br)c2ccccc21`, the inhibition was 4.98% (inactive).

On to `Cc1occc1C(=O)Nc1cccc(Cn2cccn2)c1`, for which the inhibition is 8.79% (inactive).

In the case of `CCCCOc1ccc(-c2nnc(-c3ccco3)o2)cc1`, the inhibition was 80.5% (active).

As to `Cn1nccc1NS(=O)(=O)c1ccc(F)cc1`, the inhibition was 4.62% (inactive).

Consider `O=[N+]([O-])c1cc(S(=O)(=O)CCCN2CCOCC2)ccc1F`, for which the inhibition was -6.87% (inactive).

As to `CC1CC(C)CN(CCC(=O)Nc2ccc3c(c2)CCC3)C1` (configuration not stated), the inhibition was 5.5% (inactive).

On to `COc1cc(/C=N/Nc2nc3ccccc3s2)ccc1O`, for which the inhibition is 81.9% (active).

Consider `C/C(=N\Nc1nncc2ccccc12)c1ccc(Cl)c([N+](=O)[O-])c1`, for which the inhibition is 5.32% (inactive).

With `COc1ccc2[nH]c(C(=O)Nc3ccccc3Cl)cc2c1`, the inhibition was 6.38% (inactive).

With `CCc1ccc2oc(-c3ccc(N)cc3)nc2c1`, the inhibition is 97.1% (active).

Regarding `Cc1cccc(NC(=O)CSCC(=O)Nc2nnc(C3CC3)s2)c1`, the inhibition is 4.12% (inactive).

For the molecule `C[N+](C)(C)CCNC(=O)c1c(O)c2c([nH]c1=O)CCCC2`, the inhibition was 4.83% (inactive).

Take `Cc1ccc(S(=O)(=O)N(C)C)cc1NC(=O)C(C)OC(=O)c1ccc2ccccc2n1` (configuration not stated): the inhibition was 6.08% (inactive).

As for `CC(=NCc1ccco1)c1c(C(F)(F)F)[nH]n(-c2nc3ccccc3s2)c1=O`, the inhibition was 98.9% (active).

Take `COCCN1CCn2c(nc3cc(NS(C)(=O)=O)ccc32)C1`: the inhibition is 3.45% (inactive).

`COc1ccc(C(=O)Nc2cccc(NC(=O)c3ccc(OC)cc3OC)n2)c(OC)c1`: the inhibition is 0.763% (inactive).

As to `Cn1c(-c2ccc(C(=O)c3ccccc3)s2)nc2ccccc21`, the inhibition was 98.5% (active).

As for `CCCCN1Cc2c(nc3cc(-c4ccccc4)[nH]n3c2=O)C1=O`, the inhibition was -4.67% (inactive).

With `Cc1cccc(N(CC(=O)N=Nc2c(O)[nH]c3ccccc23)S(C)(=O)=O)c1C`, the inhibition was 5.39% (inactive).

Take `Nc1nc(SCc2cccc(Br)c2)n[nH]1`: the inhibition was 0.492% (inactive).

As to `COc1ccc(OC)c2sc(NC(=O)C3COc4ccccc4O3)nc12` (configuration not stated), the inhibition was -4.59% (inactive).

In the case of `CC1CCN(S(=O)(=O)c2ccc(S(=O)(=O)NCc3ccco3)cc2)CC1`, the inhibition is -4.7% (inactive).

Regarding `COc1ccc(-c2csc(Cc3nc(O)cs3)n2)cc1`, the inhibition is 23.1% (inactive).

In the case of `C[C@@H](NC(=O)OC(C)(C)C)c1nnc(S(=O)(=O)Cc2ccccc2)o1`, the inhibition is -2.96% (inactive).

In the case of `CCC(C(=O)NC1CCCC1)N(C(=O)c1snc(C(N)=O)c1N)c1ccc2c(c1)OCCO2` (configuration not stated), the inhibition was 5.07% (inactive).

For `O=C(COc1ccccc1O)NC1CCCC1`, the inhibition is -1.19% (inactive).

On to `Cc1cc(Nc2ccc(Br)cc2)nc2ccccc12`, for which the inhibition is 0.988% (inactive).

Regarding `COc1ccc(/C(C)=N/N2CCOCC2)c(O)c1`, the inhibition was 9.39% (inactive).

Turning to `CCn1nccc1C(=O)Nc1ccc(Cl)c(Cl)c1`, the inhibition was 63.8% (active).

With `Cc1cc(NC(=O)C(C)SCC(=O)Nc2ccccc2N2CCCCC2)no1` (configuration not stated), the inhibition was 7.37% (inactive).

`CCOc1ccc(C(=O)COC(=O)c2ccc(-n3cnnn3)cc2)cc1`: the inhibition is -0.201% (inactive).

Take `CCc1ccc(Oc2coc3cc(O)ccc3c2=O)cc1`: the inhibition was -2.69% (inactive).

Take `C/C(=N\NC(=O)CNC(=O)C(c1ccccc1)c1ccccc1)c1ccc(C)cc1`: the inhibition was -4.66% (inactive).

Regarding `CN(C)C(=O)c1ccc(NC(=O)COC(=O)c2cc3c(s2)CCCCC3)cc1`, the inhibition is -2.04% (inactive).

As to `CCc1ccc(NC(=O)CN2C(=O)COc3ccc(S(=O)(=O)N4CCCC4)cc32)cc1`, the inhibition was 2.36% (inactive).

On to `CCN1C(=O)c2cccc3c(S(=O)(=O)Nc4ccccc4O)ccc1c23`, for which the inhibition is 11.4% (inactive).

Take `Cc1noc(C)c1C(=O)NCCc1ccc(S(N)(=O)=O)cc1`: the inhibition is 10.1% (inactive).

In the case of `Cc1cc(N2CCOCC2)nc(-c2ccc(Br)cc2)n1`, the inhibition is -7.07% (inactive).

Broadly, the inhibition is the relative decrease from the control value, in per cent.
